In the supplement of paper PMC11732987, “Enantioselective OTUD7B fragment discovery through chemoproteomics screening and high-throughput optimisation” (Communications Chemistry, 2025):

Tests used:
Assay in all cases: log2 ratio of Biotin-Ahx-Ub-VS probe labelling (fragment/DMSO); higher = less target engagement (more negative = stronger competition), active = hit call of the paper (q ≤ 0.05, log2 ratio ≤ -1)
Settings in all cases: compound concentration: 200 uM; treatment time: 3 h
USP34 = USP34 (UniProt Q70CQ2)
Method in brief: (§1)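 Average log2 ratios of fragment over vehicle were obtained by unpaired t-test from global-median-normalised Spectronaut label-free quantities. Proteins with ≥2 unique peptides were included. HEK293T lysate (495 µg per sample) was treated in triplicate with fragment at 200 µM or vehicle for 3 h, then with Biotin-Ahx-Ub-VS at 0.5 µM final for 1 h, and labelled DUBs were NeutrAvidin-enriched and run by diaPASEF LC-MS/MS.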

USP36 = biological target: T1, USP36 (UniProt Q9P275)
T1 sequence (whole entry): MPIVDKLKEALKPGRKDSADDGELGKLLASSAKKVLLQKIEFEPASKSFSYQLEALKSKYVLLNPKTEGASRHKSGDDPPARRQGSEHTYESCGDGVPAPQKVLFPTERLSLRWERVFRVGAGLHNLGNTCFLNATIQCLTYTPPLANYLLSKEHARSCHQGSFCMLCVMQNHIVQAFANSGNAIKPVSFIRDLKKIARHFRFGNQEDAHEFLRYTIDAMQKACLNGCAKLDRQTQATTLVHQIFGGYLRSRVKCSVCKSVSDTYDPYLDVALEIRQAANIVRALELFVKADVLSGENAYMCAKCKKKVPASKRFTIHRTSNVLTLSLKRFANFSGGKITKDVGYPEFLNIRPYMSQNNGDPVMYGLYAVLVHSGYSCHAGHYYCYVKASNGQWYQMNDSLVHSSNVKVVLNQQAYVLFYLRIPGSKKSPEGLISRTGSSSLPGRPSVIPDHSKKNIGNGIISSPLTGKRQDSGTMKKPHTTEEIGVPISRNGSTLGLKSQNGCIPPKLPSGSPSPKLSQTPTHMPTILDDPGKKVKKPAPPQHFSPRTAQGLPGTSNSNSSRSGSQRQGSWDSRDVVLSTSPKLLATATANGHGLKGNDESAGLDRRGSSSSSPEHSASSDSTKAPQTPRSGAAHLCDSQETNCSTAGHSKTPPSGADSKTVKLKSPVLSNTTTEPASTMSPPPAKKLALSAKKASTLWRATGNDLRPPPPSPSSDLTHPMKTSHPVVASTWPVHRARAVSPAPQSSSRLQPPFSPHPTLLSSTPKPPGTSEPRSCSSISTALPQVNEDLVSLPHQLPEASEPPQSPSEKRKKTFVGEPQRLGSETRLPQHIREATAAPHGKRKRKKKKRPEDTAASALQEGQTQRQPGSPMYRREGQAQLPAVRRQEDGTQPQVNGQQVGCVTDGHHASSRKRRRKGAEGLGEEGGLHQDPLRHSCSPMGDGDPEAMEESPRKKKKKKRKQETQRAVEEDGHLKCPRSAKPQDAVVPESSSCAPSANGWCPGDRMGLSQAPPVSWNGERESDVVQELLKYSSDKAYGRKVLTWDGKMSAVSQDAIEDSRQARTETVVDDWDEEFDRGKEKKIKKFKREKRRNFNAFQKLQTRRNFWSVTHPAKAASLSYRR
Method in brief: as §1

USP38 = biological target: T2, USP38 (UniProt Q8NB14)
T2 sequence (whole entry): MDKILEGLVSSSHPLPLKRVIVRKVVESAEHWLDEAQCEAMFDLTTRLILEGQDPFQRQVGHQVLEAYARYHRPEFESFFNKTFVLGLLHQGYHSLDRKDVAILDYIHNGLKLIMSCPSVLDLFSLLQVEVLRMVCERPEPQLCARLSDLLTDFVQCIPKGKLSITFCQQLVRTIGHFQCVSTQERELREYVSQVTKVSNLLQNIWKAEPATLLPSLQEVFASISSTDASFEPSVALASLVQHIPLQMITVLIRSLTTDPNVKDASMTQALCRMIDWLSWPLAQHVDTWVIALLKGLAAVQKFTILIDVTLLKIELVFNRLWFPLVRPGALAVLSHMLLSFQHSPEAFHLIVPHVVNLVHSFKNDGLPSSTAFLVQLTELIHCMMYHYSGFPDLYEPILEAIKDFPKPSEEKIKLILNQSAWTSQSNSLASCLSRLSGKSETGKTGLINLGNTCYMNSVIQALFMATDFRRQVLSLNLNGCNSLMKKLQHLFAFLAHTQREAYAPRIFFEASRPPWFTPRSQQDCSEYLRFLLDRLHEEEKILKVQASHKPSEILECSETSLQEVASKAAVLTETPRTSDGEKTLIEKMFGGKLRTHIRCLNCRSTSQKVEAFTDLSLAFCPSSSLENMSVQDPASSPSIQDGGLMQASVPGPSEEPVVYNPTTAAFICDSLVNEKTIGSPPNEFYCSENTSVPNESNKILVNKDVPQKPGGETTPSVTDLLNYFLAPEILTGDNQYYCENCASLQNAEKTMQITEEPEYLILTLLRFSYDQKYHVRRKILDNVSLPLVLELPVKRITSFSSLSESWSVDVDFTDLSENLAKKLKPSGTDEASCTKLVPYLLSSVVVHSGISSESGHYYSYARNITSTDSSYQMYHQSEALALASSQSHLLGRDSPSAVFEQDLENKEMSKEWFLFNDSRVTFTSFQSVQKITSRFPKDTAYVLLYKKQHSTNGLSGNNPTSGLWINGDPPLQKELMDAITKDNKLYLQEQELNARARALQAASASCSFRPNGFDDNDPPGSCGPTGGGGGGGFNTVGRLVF
Method in brief: as §1

USP39 = biological target: T3, USP39 (UniProt Q53GS9)
T3 sequence (whole entry): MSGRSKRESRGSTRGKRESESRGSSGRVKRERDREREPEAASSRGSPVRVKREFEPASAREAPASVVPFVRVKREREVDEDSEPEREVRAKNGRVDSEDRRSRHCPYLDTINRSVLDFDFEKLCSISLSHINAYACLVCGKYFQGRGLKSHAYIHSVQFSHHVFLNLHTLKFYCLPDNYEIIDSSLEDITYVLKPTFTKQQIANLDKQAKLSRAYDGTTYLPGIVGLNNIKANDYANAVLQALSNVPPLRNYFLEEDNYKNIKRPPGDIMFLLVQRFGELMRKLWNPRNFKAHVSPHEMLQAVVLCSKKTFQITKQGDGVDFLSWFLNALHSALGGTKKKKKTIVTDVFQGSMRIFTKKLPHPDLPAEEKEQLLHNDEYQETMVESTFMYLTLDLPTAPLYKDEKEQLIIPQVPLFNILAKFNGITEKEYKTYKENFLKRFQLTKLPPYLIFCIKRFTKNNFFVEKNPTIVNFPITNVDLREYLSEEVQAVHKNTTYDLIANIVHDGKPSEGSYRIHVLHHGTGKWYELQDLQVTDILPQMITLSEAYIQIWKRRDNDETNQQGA
Method in brief: as §1

USP4 = biological target: T4, USP4 (UniProt Q13107)
T4 sequence (whole entry): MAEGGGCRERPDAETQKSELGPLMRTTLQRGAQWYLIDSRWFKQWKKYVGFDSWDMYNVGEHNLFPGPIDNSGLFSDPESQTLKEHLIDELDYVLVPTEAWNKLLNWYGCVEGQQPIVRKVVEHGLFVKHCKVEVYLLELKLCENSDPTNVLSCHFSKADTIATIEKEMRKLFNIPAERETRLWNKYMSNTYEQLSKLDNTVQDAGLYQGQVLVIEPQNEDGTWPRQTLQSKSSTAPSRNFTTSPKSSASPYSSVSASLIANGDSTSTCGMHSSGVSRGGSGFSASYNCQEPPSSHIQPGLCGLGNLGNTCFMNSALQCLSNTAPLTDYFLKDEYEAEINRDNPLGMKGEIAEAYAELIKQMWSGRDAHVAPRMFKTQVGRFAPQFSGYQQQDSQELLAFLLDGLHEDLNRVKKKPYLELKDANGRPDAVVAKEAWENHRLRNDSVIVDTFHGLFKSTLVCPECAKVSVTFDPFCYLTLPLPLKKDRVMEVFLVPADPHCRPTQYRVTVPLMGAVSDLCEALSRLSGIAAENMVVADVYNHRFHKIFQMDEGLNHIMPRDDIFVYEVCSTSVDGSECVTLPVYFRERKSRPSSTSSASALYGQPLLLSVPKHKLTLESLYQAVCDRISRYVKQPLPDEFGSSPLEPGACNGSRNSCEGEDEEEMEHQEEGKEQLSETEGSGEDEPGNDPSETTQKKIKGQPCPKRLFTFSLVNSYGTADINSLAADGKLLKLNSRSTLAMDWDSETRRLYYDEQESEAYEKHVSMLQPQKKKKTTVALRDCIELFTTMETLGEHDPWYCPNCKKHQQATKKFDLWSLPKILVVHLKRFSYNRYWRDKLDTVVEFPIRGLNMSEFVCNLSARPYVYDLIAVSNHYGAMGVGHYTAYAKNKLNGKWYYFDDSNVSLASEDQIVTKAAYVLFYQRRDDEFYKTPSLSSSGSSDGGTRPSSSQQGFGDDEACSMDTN
Method in brief: as §1

Measured: log2 ratio of Biotin-Ahx-Ub-VS probe labelling

USP34, sequence (Q70CQ2 whole entry, the tested form may be a part): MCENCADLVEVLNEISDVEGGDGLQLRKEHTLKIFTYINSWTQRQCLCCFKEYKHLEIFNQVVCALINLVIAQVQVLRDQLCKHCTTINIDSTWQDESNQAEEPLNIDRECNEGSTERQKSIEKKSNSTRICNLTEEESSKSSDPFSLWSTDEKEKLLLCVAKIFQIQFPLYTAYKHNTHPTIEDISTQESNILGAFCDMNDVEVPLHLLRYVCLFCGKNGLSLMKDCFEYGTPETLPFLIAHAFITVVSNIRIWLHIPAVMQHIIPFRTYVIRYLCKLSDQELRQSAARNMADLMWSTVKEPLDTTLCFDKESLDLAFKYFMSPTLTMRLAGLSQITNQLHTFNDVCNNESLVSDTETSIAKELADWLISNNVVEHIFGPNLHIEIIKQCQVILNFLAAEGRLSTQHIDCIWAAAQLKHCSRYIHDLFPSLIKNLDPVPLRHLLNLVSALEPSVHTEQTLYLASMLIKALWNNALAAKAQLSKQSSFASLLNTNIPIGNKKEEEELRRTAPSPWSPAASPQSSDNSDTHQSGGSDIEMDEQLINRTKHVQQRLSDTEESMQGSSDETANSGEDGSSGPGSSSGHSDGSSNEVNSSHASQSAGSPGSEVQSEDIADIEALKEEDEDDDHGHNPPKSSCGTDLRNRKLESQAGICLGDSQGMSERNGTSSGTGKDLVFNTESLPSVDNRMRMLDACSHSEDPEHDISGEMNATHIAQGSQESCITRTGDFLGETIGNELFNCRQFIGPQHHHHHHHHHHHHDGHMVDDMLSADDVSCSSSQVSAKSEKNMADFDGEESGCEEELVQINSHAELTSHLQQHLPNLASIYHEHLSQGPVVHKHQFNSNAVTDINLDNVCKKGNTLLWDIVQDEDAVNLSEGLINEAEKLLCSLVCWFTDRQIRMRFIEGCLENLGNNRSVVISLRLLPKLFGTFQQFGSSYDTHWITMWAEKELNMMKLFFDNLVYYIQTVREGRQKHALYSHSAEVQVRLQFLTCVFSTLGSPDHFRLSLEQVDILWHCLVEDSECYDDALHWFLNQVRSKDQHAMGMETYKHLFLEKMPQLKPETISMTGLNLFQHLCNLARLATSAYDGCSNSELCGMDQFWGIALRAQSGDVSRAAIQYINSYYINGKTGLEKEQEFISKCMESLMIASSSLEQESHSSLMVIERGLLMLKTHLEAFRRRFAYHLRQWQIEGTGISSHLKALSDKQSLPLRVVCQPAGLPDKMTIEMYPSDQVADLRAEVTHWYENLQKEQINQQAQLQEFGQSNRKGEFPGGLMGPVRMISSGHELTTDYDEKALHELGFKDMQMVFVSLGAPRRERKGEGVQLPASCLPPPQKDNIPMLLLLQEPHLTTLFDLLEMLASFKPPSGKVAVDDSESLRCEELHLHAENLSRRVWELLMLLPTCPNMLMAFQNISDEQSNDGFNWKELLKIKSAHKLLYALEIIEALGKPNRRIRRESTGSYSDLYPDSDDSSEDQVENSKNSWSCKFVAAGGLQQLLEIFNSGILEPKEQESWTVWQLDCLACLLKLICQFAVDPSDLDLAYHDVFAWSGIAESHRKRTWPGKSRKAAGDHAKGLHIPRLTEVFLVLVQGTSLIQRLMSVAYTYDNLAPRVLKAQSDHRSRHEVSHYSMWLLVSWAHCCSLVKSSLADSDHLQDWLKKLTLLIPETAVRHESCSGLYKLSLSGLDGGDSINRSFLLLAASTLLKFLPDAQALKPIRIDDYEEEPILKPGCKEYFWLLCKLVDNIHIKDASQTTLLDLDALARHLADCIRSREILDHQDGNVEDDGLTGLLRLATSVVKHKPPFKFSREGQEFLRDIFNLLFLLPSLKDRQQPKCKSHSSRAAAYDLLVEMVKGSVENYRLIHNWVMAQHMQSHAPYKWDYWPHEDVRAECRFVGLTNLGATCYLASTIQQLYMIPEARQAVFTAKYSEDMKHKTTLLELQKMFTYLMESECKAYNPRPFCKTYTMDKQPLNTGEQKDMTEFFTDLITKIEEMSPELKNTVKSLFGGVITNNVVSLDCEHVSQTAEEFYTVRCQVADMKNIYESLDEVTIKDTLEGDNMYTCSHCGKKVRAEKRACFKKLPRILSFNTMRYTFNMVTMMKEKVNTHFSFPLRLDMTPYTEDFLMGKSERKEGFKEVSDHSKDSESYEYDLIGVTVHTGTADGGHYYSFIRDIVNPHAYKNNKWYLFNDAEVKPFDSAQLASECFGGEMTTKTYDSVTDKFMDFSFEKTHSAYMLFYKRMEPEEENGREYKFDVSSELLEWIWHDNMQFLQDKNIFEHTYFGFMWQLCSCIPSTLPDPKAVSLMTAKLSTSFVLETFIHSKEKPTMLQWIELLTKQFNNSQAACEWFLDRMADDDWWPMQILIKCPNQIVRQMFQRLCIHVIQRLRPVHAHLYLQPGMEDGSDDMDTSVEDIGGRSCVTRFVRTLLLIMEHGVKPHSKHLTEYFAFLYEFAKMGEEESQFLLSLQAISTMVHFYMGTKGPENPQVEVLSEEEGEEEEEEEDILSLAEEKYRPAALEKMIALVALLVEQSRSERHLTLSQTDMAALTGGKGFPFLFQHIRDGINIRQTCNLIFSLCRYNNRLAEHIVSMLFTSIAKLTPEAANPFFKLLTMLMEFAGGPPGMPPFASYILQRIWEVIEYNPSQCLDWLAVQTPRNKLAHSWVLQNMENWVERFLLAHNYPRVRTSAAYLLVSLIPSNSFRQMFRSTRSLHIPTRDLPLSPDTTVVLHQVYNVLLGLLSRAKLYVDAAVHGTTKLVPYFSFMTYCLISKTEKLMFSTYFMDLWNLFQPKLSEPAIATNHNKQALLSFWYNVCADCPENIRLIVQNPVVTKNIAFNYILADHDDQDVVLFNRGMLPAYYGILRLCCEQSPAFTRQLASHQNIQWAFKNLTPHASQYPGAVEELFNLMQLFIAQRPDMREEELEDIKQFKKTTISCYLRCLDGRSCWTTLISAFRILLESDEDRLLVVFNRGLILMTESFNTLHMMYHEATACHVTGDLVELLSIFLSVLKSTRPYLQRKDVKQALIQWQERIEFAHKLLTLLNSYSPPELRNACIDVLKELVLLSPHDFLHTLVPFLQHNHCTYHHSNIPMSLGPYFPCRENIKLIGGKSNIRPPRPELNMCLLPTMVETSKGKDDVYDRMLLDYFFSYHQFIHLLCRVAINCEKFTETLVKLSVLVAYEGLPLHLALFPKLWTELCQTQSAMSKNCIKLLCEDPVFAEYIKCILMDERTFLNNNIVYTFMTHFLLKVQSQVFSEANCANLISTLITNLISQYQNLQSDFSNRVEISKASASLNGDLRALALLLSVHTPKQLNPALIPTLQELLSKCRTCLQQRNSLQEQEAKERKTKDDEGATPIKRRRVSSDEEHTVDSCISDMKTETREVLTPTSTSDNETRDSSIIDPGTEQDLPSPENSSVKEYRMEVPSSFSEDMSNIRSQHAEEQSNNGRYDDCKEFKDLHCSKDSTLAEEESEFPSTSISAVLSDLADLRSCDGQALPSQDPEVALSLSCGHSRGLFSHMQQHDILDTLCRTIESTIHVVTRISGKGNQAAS

CC(NC(=O)CCl)c1ccc2[nH]ncc2c1 (stereo not given)
inactive: USP34 -0.271 | USP36 -0.00241 | USP38 -0.222 | USP39 -0.146 | USP4 -0.324
